Most compounds without a hit are left out; they make up all but 18% or so of the library.
TGFb inhibitor = blocks TGF-b signaling; HepG2 CAGA-GFP TGF-b/SMAD3 reporter, GFP fluorescence, 18 h; TGF-beta stimulated, 500 pg/mL final; 1.2% of 410,000 active; Potency, µM (series often up to 46.1 µM), for inactives: at the highest dose activity, negative = inhibition, usual class: inhibitors; further: potency means the concentration at half of the fitted maximal effect; on the % scale 0 is the no-effect control and ±100 the full control effect; nearly all actives have a fitted effect of over 65% in size
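First, reporter cells (HEPG2 CAGA-GFP) rested 2 h at 37 degrees C. Next, compounds were pinned in and TGF-beta added to 500 pg/mL final. After 18 h, GFP was imaged per cell and summed per well.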
HepG2 tox = kills HepG2 cells in TGF-b inhibitor counter-screen; HepG2 CAGA-GFP viability, ATP luminescence, 18 h; Potency, µM (doses to about 46.1 µM), for the others: at the highest dose activity change, negative = cytotoxicity, most hits filed as cytotoxic; 0.76% of 410,000 active; further: potency means the concentration at half of the fitted maximal effect
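CellTiter-Glo luminescence gave cytotoxicity after 18 hours at 37 degrees C. The cells were HepG2 CAGA-GFP in 1% FBS DMEM, stimulated with 500 pg/mL TGF-beta after compound addition. %Activity was normalised to no-cell wells (complete cell-killing) and DMSO (no toxicity), and curves were fitted and classified.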
TDP1 inh = TDP1 (human) enzyme inhibition. recombinant TDP1, AlphaScreen DNA substrate cleavage. Potency, µM (doses to about 130 µM), without a hit: top-dose activity change, negative = inhibition, hits mostly inhibitors. 0.28% of 350,000 active; further: potency means the concentration at half of the fitted maximal effect; on the % scale 0 is the no-effect control and ±100 the full control effect; nearly all actives have a fitted effect of over 40% in size
Target sequence (Q9NUW8 whole entry, looked up): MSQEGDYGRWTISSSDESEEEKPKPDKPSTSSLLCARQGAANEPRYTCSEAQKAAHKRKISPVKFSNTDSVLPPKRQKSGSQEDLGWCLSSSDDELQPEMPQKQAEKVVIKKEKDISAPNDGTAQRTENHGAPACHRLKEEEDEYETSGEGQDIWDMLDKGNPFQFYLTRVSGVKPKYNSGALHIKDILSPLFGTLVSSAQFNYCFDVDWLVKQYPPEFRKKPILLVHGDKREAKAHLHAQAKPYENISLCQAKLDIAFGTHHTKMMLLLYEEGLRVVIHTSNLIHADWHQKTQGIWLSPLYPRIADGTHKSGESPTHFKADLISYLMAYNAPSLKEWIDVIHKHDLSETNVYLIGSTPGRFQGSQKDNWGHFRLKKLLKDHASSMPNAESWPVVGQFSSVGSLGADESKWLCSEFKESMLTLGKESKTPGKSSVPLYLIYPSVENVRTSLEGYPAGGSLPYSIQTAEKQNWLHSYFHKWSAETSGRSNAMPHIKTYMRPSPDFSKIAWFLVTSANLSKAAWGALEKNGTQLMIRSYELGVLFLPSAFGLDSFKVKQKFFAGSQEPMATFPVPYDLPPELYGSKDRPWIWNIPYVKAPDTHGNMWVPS
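Compounds were preincubated with Tdp1 (1 nM final) for 15 min at room temperature before substrate (15 nM final) started a 5 min reaction; beads (10 ug/ml final) were then added for 10 min before AlphaScreen detection.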
TDP1 cell noCPT = qHTS for Inhibitors of human tyrosyl-DNA phosphodiesterase 1 (TDP1): qHTS in cells in absence of CPT | 15% of 420,000 active | DT40 Tdp1-/- hTDP1 cells, no CPT, ATP luminescence, 48 h | Potency, µM (doses to about 46.2 µM), inactives show at the highest dose activity change, negative = growth inhibition, actives largely listed as inhibitors; further: potency means the concentration at half of the fitted maximal effect; on the % scale 0 is the no-effect control and ±100 the full control effect; nearly all actives have a fitted effect of over 55% in size
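Chicken DT40 Tdp1-/- cells complemented with human TDP1, screened without camptothecin (DMSO vehicle only), 400 cells/well. Compounds pin-transferred, cells incubated at 37 °C for at least 48 hr. Growth read as ATP-dependent luminescence (CellTiter-Glo, 30 min at RT).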
DT40 TDP1 CPT = DT40-hTDP1 cell growth loss with CPT | 12% of 420,000 active | Potency, µM (titrated, usually from 46.2 µM), without a hit: at the highest dose activity change, negative = growth inhibition, usual class: inhibitors | chicken DT40 Tdp1-/-;hTDP1 cells + 20 nM CPT, ATP luminescence, 48 h; further: potency means the concentration at half of the fitted maximal effect; on the % scale 0 is the no-effect control and ±100 the full control effect; nearly all actives have a fitted effect of over 55% in size
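Cell growth measured by CellTiter-Glo luminescence after a minimum 48 h, 37 C compound exposure with 20 nM CPT in Tdp1-knockout DT40 cells stably expressing hTDP1, seeded 400/well; qHTS titration format.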
IL1B secr inh = blocks inflammasome-driven IL-1 beta release; activity change, % at 57.5 µM; 4.7% of 360,000 active; THP-1 LPS/ATP IL-1B secretion, AlphaLISA, 16 h; stronger effect = lower value; AID 743279; in the data active means activity change below about -50%; inconclusive means mostly about -30% to -49%; further: on the % scale 0 is the no-effect control and ±100 the full control effect
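THP-1 cells pretreated 1 hr with compounds (up to 57.5 uM final), then stimulated with LPS (250 ng/mL final) plus ATP (1.25 mM final); secreted IL-1B measured by AlphaLISA after 16 hr, decreased signal indicating inhibition.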
The depositor's hits bear a star; ? = inconclusive; / = no result given; [ ] = remark or other dose. Unless noted, the call rests on the fitted dose curve; in most records, active means well fitted curve in the direction sought with a large enough effect; inconclusive means small, poorly fitted or top-dose-only effect, or another doubt; inactive means no such curve, though single readings can be large; an effect the other way counts as inactive or inconclusive.

SMILES	TGFb inhibitor	HepG2 tox	TDP1 inh	TDP1 cell noCPT	DT40 TDP1 CPT	IL1B secr inh
CCn1cc(S(=O)(=O)c2ccccc2)c(=O)c2cc(F)c(N3CCN(c4ccccc4)CC3)cc21	-19%	-10%	4%	?	?	/
CCOc1ccc(OCC)c(NC(=O)C2CCCN(S(=O)(=O)c3ccc(C)cc3)C2)c1 (stereo not given)	15%	-6%	2%	16µM*	26µM*	18
O=C1CC2(CCN(C(=O)COc3ccc(Cl)cc3)CC2)Oc2ccccc21	0%	0%	-9%[0.505 µM]	18µM*	?	-55*
Cc1ccc(-c2nc3ccccc3[nH]2)cc1NC(=O)COc1ccccc1[N+](=O)[O-]	11µM*	-75%	-10%	?	15µM*	/
O=C(/C=C/c1ccc(Cl)cc1Cl)N1CCN(c2ccccc2[N+](=O)[O-])CC1	-1%	8%	-1%	?	7%	-60*
OC(COc1c(Cl)cc(Cl)cc1Cl)CN1CCCCC1 (stereo not given)	7%	-17%	3%	?	-21%	-6
N#Cc1nc(Nc2cccc(C(F)(F)F)c2)nc(NC2CCCC2)n1	/	/	1%	/	/	/
CCCCN1C(=O)Cc2c1nc(N)c1c(N)nc(N(CCC)CCC)c(C#N)c21	-21%	-32%	9%	-9%	-15%	30
CCC1=C2CC[C@H]3C(=O)N(C)C(=O)[C@H]3[C@H]2[C@@]2(C)C(=O)N(CC(=O)OC)C(=O)N2C1=O	/	/	6%	/	/	/
O=C(Nc1ccc(Cl)cc1C(F)(F)F)C(Sc1nnc(-c2cccs2)o1)c1ccccc1 (stereo not given)	?	-36%	5%	21µM*	?	-12
COC(=O)C1=CN(c2ccccc2OC)C(N)=C(C#N)C1c1cccc([N+](=O)[O-])c1 (stereo not given)	/	/	/	1.3µM*	0.82µM*	55
Cc1cc(NS(=O)(=O)c2ccc(NC(=O)c3ccccc3F)cc2)no1	2%	-1%	1%	16%	-19%	-18
Cc1ccc(C)c(N2CCN(c3nc4ccccc4c(=O)n3-c3ccc(Cl)cc3)CC2)c1	-26%	-13%	-5%	21µM*	5.8µM*	/
Cc1ccc(C(=O)N2CCc3cc4c(cc3C2C)OCCCO4)cc1 (stereo not given)	?	-27%	8%	?	23µM*	-16
COc1ccc(CN(C)C(=O)c2cccc(S(=O)(=O)NCc3ccccc3)c2)cc1F	8%	4%	/	8%	-11%	9
O=C(NCCCN1CCOCC1)c1ccc(CSCc2cccc(Cl)c2)o1	-1%	21%	6%	?	?	-13
Clc1ccc(-c2nc(NCCN3CCOCC3)c3ccccc3n2)cc1	-1%	-19%	2%	?	?	-61*
O=C(COc1ccccc1)NC1CCCN(Cc2ccccc2F)C1 (stereo not given)	0%	-10%	2%	-1%	-3%	4
O=S(=O)(Nc1ccccc1N1CCCCC1)c1ccc(Cl)s1	0%	-84%	2%	8.2µM*	10µM*	35
N#C/C(=C\C1CC2C=CC1C2)c1nc2ccccc2[nH]1 (stereo not given)	-24%	-14%	0%	?	-26%	-17
Cc1cccc(C(=O)Nc2cccc(NC(=O)c3ccccc3)c2)c1	-20%	-6%	2%	?	-6%	-21
Cc1cnc(CNc2cc(-c3ccc4c(c3)OCO4)ncn2)cn1	/	/	/	-11%	2%	/

Source: PubChem (National Center for Advancing Translational Sciences (NCATS))
